Reference: PubChem BioAssay
The source made the active and inactive calls. Unless noted, how the calls were made is not given here.

Columns and labels:
[1] = test system: XIP peptide (Xip251-270) binding; assay: XIP fragment 251-270 binding compounds – biochemical, small-molecule microarray, fluorescence 635/667 nm, 0.1 µg/mL protein, primary screen (AID 1182); conditions: fluorescent protein binding, 635 nm, higher = more signal, called active from +8 up or from −8 down
[2] = test system: XIP peptide (Xip251-270); assay: compounds binding XIP fragment 251-270 – biochemical, small-molecule microarray, fluorescence 635/667 nm, 0.5 µg/mL protein, primary screen (AID 1183); conditions: fluorescence 635 nm, higher = more signal
[3] = blood-stage malaria parasite viability loss – strain 3D7, DAPI fluorescence, 100 nL, primary screen (AID 1184);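 further: parasites grown inside human red blood cells in medium with human serum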; conditions: P. falciparum 3D7 growth, 3 d, higher = more signal
[4] = target: Homeobox protein Hox-A13 (Mus musculus) (UniProt Q62424); assay: disruptors of Hoxa13 oligonucleotide interaction – biochemical, fluorescence polarization, labeled oligonucleotide, primary screen (AID 1185); conditions: Hoxa13:DNA binding, 15 min, higher = more signal, called active from +8 up or from −8 down
Sequence of Homeobox protein Hox-A13 (Mus musculus) (Q62424 whole entry, looked up): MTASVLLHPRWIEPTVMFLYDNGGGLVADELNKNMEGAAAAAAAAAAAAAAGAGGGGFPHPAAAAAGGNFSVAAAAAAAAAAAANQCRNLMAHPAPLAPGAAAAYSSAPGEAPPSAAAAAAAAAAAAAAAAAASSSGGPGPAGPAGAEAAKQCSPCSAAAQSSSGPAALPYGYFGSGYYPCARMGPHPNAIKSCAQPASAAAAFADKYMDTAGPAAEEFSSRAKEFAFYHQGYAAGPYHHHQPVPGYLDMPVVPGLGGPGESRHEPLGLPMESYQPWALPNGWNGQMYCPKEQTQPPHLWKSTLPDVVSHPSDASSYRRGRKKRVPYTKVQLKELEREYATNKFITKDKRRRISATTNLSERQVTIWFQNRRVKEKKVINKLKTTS

[5] = blockers of DNA damage checkpoint Chk1 activation – imaging, HeLa, hydroxyurea, phospho-Chk1 antibody, percent positive cells, primary screen (AID 1186); conditions: hydroxyurea-induced phospho-Chk1 immunofluorescence imaging, higher = more signal
[6] = blockers of DNA damage checkpoint Chk1 activation – imaging, HeLa, hydroxyurea, phospho-Chk1 nuclear intensity, primary screen (AID 1187); conditions: hydroxyurea-induced phospho-Chk1 immunofluorescence imaging, higher = more signal

Row | SMILES | composite z-score [1] | composite z-score [2] | z-score [3] | z-score [4] | z-score [5] | z-score [6]
1 | O=C1c2ccccc2[C@](Cc2ccccc2I)(C(=O)NC2CC2)[C@H](c2ccc(CO)cc2)N1Cc1ccccc1Cl | 1.33 (inactive) | -0.154 | -1.03 | -4.21 (inactive) | 0.129 (inactive) | -0.341 (inactive)
2 | N#Cc1ccc(NN2C(C(O)c3ccco3)C=CC3C(=O)N(c4ccccc4)C(=O)C32)cc1 (configuration not stated) | -0.323 (inactive) | 0.347 | 1.1 | -1.96 (inactive) | -0.124 (inactive) | -0.228 (inactive)
3 | COCCOC(=O)N1C(=O)[C@@]2(c3cc(C#CCCO)ccc31)[C@H](C(=O)N1CCc3cc(OC)c(OC)cc3C1)[C@H]1C(=O)O[C@H](c3ccccc3)[C@H](c3ccccc3)N1[C@@H]2c1ccc(OCCO)cc1 | -0.608 (inactive) | 0.726 | -2.14 | 3.13 (inactive) | -0.148 (inactive) | -0.0047 (inactive)
4 | O=C1c2ccccc2C(=O)C2CC([C@H]3Oc4ccccc4S(=O)(=O)N4CCC[C@@H]34)=CCC12 (some centres not stated) | -0.26 (inactive) | -0.267 | -1.24 | -1.77 (inactive) | -0.278 (inactive) | -0.063 (inactive)
5 | C=CCC(OC(C)=O)[C@@H]1[C@@H](N(Cc2cc3ccccc3o2)C(=O)Cc2ccc(OC)cc2)c2cc(OCCCO)ccc2N1C(=O)c1ccc(-c2ccccc2)cc1 (some centres not stated) | -0.341 (inactive) | -0.236 | -2.84 | -1.11 (inactive) | 0.298 (inactive) | 0.549 (inactive)
6 | CN(C)C(=O)[C@@]1(CCC(=O)OC(C)(C)C)COC(c2ccc(OCCCO)cc2)=N1 | 0.9 (inactive) | 0.846 | 0.388 | -3.81 (inactive) | -0.0526 (inactive) | 0.337 (inactive)
7 | COCCOC(=O)N1C(=O)[C@@]2(c3cc(C#Cc4ccc(OC)cc4)ccc31)[C@H](C(=O)N1CCc3cc(OC)c(OC)cc3C1)[C@H]1C(=O)O[C@H](c3ccccc3)[C@H](c3ccccc3)N1[C@@H]2c1ccc(OCCO)cc1 | -0.266 (inactive) | 0.688 | -2.22 | 2.6 (inactive) | 0.0413 (inactive) | 0.277 (inactive)
8 | O=C1C[C@@](C(=O)O)(c2ccc([N+](=O)[O-])cc2)[C@@H](c2ccc(CO)cc2)N1CC12CC3CC(CC(C3)C1)C2 | 0.312 (inactive) | 0.748 | -0.626 | -3.96 (inactive) | -0.226 (inactive) | -0.715 (inactive)
9 | Cc1ccc(N2C(=O)c3ccccc3[C@](C)(C(=O)NC(C)C)[C@@H]2c2ccc(CO)cc2)nc1 | -0.224 (inactive) | 0.677 | -0.736 | -0.858 (inactive) | 0.0932 (inactive) | 0.205 (inactive)
10 | COc1ccc([Si](C)(C)[C@@H]2[C@@H](CCO)O[C@]3(C(=O)N(Cc4cccc(N5C(=O)COc6ccccc65)c4)c4ccccc43)[C@H]2C)cc1 | -0.417 (inactive) | 0.763 | -2.78 | -1.01 (inactive) | -1.02 (inactive) | -1.18 (inactive)
11 | O=C1OCCC=C[C@H]2OC34C=CCN(Cn5nnc6ccccc65)C(=O)[C@H]3N(CCCCCO)C(=O)[C@@H]4C12 (some centres not stated) | 0.282 (inactive) | -0.75 | 0.561 | -4.63 (inactive) | 1.09 (inactive) | 1.08 (inactive)
12 | [N-]=[N+]=NCc1ccccc1[C@H]1OC(c2ccc(OCCCO)cc2)=N[C@@]1(Cc1ccccc1)C(N)=O | 1.78 (inactive) | 0.852 | -0.676 | -3.61 (inactive) | -0.441 (inactive) | -0.189 (inactive)
13 | CCN(CC)c1ccc(N2CC=CC34O[C@@H]5/C=C\CCCOC(=O)C5[C@H]3C(=O)N(CCCCCO)[C@@H]4C2=O)cc1 (some centres not stated) | -0.0261 (inactive) | 0.0595 | 1.98 | -5.15 (inactive) | -0.0764 (inactive) | 0.34 (inactive)
14 | COC(=O)C(CC#Cc1ccc2c(c1)[C@]1(C(=O)N2)[C@H](c2ccc(O)cc2)N2[C@H](c3ccccc3)[C@H](c3ccccc3)OC(=O)[C@H]2[C@@H]1C(=O)O)C(=O)OC | -0.173 (inactive) | 0.665 | -0.102 | -6.45 (inactive) | 0.223 (inactive) | -0.31 (inactive)
15 | COc1ccc(C(=O)Nc2ccc(CN3C(=O)[C@@]4(O[C@@H](CC(=O)N5Cc6ccccc6C[C@H]5CO)[C@H]([Si](C)(C)c5ccc(OC)cc5)[C@H]4C)c4ccccc43)cc2)cc1 | 1.38 (inactive) | 0.701 | -1.23 | -2.48 (inactive) | 0.175 (inactive) | 0.514 (inactive)
16 | C=CCNC(=O)[C@H]1[C@@H]2C(=O)O[C@@H](c3ccccc3)[C@@H](c3ccccc3)N2[C@@H](c2ccc(O)cc2)[C@]12C(=O)N(C(=O)OCCOC)c1ccc(C#CC3(O)CCCCCC3)cc12 | 1.44 (inactive) | 0.842 | 0.351 | -2.42 (inactive) | -0.213 (inactive) | 0.382 (inactive)

Row | SMILES | composite z-score [1] | composite z-score [2] | z-score [3] | z-score [4] | z-score [5] | z-score [6]
17 | COC(=O)[C@@]1(Cc2ccc(F)cc2)[C@H]2c3cc(C(=O)N(C)C)n(Cc4ccc(C)c(F)c4F)c3C[C@H]2CN1C(=O)c1ccccc1 | 0.365 (inactive) | -0.0688 | -1.13 | -4.74 (inactive) | -0.014 (inactive) | -0.193 (inactive)
18 | Cc1ccc(F)cc1S(=O)(=O)N[C@@H]1CCN(C(=O)c2ccc(OC(C)C)cc2)C1 | 0.615 (inactive) | 0.805 | -1.21 | -5.21 (inactive) | 0.0079 (inactive) | -0.303 (inactive)
19 | COCCOC(=O)N1C(=O)[C@@]2(c3cc(C#CCC(C(=O)OC)C(=O)OC)ccc31)[C@H](c1ccc(OCCO)cc1)N1[C@H](c3ccccc3)[C@H](c3ccccc3)OC(=O)[C@H]1[C@@H]2C(N)=O | 0.335 (inactive) | 0.803 | -1.96 | -1.07 (inactive) | -0.154 (inactive) | 0.0321 (inactive)
20 | CCCCC(O)C1C=CC2C(=O)N(Cc3ccccc3)C(=O)C2N1n1cnnc1 (configuration not stated) | 0.506 (inactive) | 0.856 | -1.33 | -1.62 (inactive) | 0.737 (inactive) | 0.0163 (inactive)
21 | CC(=O)NCCCC[C@@H]1NC(=O)[C@H]2C[C@@H](C(=O)NCCCCCN)[C@@H](c3cccc(OCCO)c3)N2C1=O | 0.149 (inactive) | 0.654 | 0.184 | -2.28 (inactive) | -1.11 (inactive) | -0.661 (inactive)
22 | COc1cc(NN2C(C(O)c3ccc(I)cc3)C=CC3C(=O)N(C)C(=O)C32)cc(OC)c1OC (configuration not stated) | 1.42 (inactive) | -0.064 | -0.336 | -1.63 (inactive) | -0.297 (inactive) | -0.449 (inactive)
23 | COC(=O)[C@@]1(Cc2ccc(OC)cc2)[C@H]2c3cc(C(=O)N(C)C)n(Cc4cc(F)c(F)c(F)c4)c3C[C@H]2CN1C(=O)c1ccccc1 | 0.0306 (inactive) | 0.577 | -1.81 | -1.93 (inactive) | 0.102 (inactive) | -0.186 (inactive)
24 | COC(=O)c1c(CC[C@@H](CO)NC(=O)N[C@@H](C)Cn2cc(C3(O)CCCC3)nn2)oc(C(C)=O)c1C(=O)OC | -0.0616 (inactive) | 0.407 | -2.04 | -1.93 (inactive) | 1.1 (inactive) | 0.929 (inactive)
25 | CCCC=C(CCC)[C@@H](NC(=O)Cc1ccccc1)c1ccc(C(=O)OC)cc1 | 0.349 (inactive) | 0.34 | -0.958 | -1.93 (inactive) | 0.374 (inactive) | -0.309 (inactive)
26 | CC(C)(C)OC(=O)CC[C@]1(C(=O)N2CCCCC2)N=C(c2ccc(OCCCO)cc2)O[C@H]1c1ccccc1CN=[N+]=[N-] | 1.25 (inactive) | 0.855 | -2.26 | -2.91 (inactive) | -0.692 (inactive) | -0.917 (inactive)
27 | CCCCC(=C=CC[C@H](O)c1ccccc1OCCO)C[C@H](O)c1ccccn1 | 0.418 (inactive) | 0.318 | -0.966 | -3.35 (inactive) | 0.305 (inactive) | 0.113 (inactive)
28 | C=CCOC(=O)[C@@H]1[C@H]2C(=O)O[C@H](c3ccccc3)[C@H](c3ccccc3)N2[C@H](c2ccc(OCCOC(=O)[C@@H]3C[C@@H]4C(=O)N[C@@H](CCCCNC(C)=O)C(=O)N4[C@@H]3c3ccc(O)cc3)cc2)[C@@]12C(=O)Nc1ccc(I)cc12 | 0.0787 (inactive) | 0.794 | -1.61 | -0.385 (inactive) | 0.552 (inactive) | 0.882 (inactive)
29 | COc1cc(C(O)C2C=CC3C(=O)NC(=O)C3N2Nc2ccc(Cl)cc2Cl)cc(OC)c1OC (configuration not stated) | 0.587 (inactive) | 0.619 | -0.395 | -6.07 (inactive) | 0.136 (inactive) | 0.148 (inactive)
30 | COCCOC(=O)N1C(=O)[C@@]2(c3cc(C#CCNC(N)=O)ccc31)[C@H](C(=O)N1CCCCCCC1)[C@H]1C(=O)O[C@H](c3ccccc3)[C@H](c3ccccc3)N1[C@@H]2c1ccc(OCCO)cc1 | 0.0447 (inactive) | 0.28 | -1.77 | -15.8 (active) | -0.0977 (inactive) | -0.64 (inactive)
31 | C=CCNC(=O)[C@@H]1[C@H]2C(=O)O[C@H](c3ccccc3)[C@H](c3ccccc3)N2[C@H](c2ccc(O)cc2)[C@@]12C(=O)Nc1ccc(C#CCCO)cc12 | 3.57 (inactive) | 0.693 | -0.37 | -5.14 (inactive) | -0.154 (inactive) | -0.0542 (inactive)
32 | CCOC(=O)C[C@H]1[C@H](OC(=O)c2cc3ccccc3oc2=O)[C@@H](NC(=O)c2ccc3ccccc3n2)c2cc(OCCCO)ccc2N1C(=O)c1ccc2ccccc2n1 | -0.276 (inactive) | 0.484 | -1.15 | -1.29 (inactive) | -0.443 (inactive) | -0.134 (inactive)
